Seven compounds from PubChem BioAssay (NCATS) can be followed below.

Assay [1] addresses Lysosomal acid glucosylceramidase (Homo sapiens) (UniProt P04062). The experiment in a line: Glucocerebrosidase-p2 (AID 348; in the data active = potency below about 10 µM; also: potency is read from the fitted curve at half-maximal effect). Conditions: purified GBA, blue fluorogenic substrate, 40 min. Put shortly: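 Compounds titrated from 0.6 nM upwards against 0.2 nM enzyme in pH 5.9 citric acid/KH2PO4, taurocholate, tween-20; blue fluorogenic substrate 80 uM, 40 min room temperature, stopped and read Ex 365/Em 440 for AC50.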

Assay [2] can be described thus: AP1 Signaling Pathway (AID 357). Also: % is scaled to controls: 0 for no effect and ±100 for the full control effect. The settings on record: ME-180 AP-1-bla reporter, EGF-induced, beta-lactamase ratio, 5 h; at 7.69 µM (top of the series) unless noted. Put shortly: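 Read-out was the 460nm/530nm emission ratio (excitation 405nm) after CCF4 loading for 2.5 hours at room temperature. Cells carried an AP-1-driven beta-lactamase reporter, were stimulated with EC50 EGF plus compound for 5 hours, and AC50 values came from titrations.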

In assay [3] the target is Cytochrome P450 1A2 (Homo sapiens) (UniProt P05177). The experiment in a line: p450-cyp1a2 (AID 410; calls by dose curve; also: potency is read from the fitted curve at half-maximal effect). Conditions: recombinant CYP1A2, luciferin-ME demethylation, luminescence; series mostly up to 11.4 µM. Put shortly: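 Luminescent readout of luciferin formed from Luciferin-ME by human CYP1A2; data normalized against complete inhibition by 57 uM furafylline. Enzyme 20nM, substrate 100uM at Km, 100mM KPO4 buffer, 60 min reaction at room temperature.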
Cytochrome P450 1A2 (Homo sapiens), sequence (P05177 whole entry, looked up): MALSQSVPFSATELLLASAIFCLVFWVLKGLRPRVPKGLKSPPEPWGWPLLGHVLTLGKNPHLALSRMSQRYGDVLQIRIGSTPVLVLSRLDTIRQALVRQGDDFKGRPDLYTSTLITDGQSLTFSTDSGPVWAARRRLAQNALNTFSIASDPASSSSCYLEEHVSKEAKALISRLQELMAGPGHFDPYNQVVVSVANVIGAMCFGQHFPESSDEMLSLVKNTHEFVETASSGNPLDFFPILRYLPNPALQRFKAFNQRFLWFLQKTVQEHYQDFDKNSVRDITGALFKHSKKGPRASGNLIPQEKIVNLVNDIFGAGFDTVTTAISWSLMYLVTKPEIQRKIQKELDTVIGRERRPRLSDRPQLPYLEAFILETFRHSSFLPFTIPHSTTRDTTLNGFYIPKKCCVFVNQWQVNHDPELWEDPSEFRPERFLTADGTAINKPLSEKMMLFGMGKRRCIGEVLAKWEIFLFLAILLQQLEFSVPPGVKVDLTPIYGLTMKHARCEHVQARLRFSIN

Assay [4] in a line: Stat Signaling Pathway (AID 446).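 Also: ME-180 cervical cancer cells given 40 pM IL-6 alongside compound; SIE-controlled beta-lactamase reporter measured as 460/530 nm FRET emission ratio; % is scaled to controls: 0 for no effect and ±100 for the full control effect.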 The settings on record: ME-180 (cervical carcinoma) SIE beta-lactamase reporter, IL-6 stimulated, 5 h; at 7.69 µM (top of the series) unless noted. Put shortly:
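ME-180 cells carrying a SIE-driven beta-lactamase reporter are stimulated with 40 pM IL-6 for 5 h at 37C in the presence of compound. The 460/530 nm FRET substrate ratio is read after 2.5 h at RT. Data are normalised to 300 pM IL-6 and to 125 nM JAK inhibitor controls.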

The target in assay [5] is Glucocorticoid receptor (Homo sapiens) (UniProt P04150). The experiment in a line: GR-GFP Redistribution (AID 450;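 active = compounds whose dose series gives a full or clear partial fitted curve of increased nuclear translocation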; also: potency is read from the fitted curve at half-maximal effect). The settings on record: U2OS GR-GFP nuclear translocation, laser cytometry, 2 h.
Glucocorticoid receptor (Homo sapiens), sequence (P04150 whole entry, looked up): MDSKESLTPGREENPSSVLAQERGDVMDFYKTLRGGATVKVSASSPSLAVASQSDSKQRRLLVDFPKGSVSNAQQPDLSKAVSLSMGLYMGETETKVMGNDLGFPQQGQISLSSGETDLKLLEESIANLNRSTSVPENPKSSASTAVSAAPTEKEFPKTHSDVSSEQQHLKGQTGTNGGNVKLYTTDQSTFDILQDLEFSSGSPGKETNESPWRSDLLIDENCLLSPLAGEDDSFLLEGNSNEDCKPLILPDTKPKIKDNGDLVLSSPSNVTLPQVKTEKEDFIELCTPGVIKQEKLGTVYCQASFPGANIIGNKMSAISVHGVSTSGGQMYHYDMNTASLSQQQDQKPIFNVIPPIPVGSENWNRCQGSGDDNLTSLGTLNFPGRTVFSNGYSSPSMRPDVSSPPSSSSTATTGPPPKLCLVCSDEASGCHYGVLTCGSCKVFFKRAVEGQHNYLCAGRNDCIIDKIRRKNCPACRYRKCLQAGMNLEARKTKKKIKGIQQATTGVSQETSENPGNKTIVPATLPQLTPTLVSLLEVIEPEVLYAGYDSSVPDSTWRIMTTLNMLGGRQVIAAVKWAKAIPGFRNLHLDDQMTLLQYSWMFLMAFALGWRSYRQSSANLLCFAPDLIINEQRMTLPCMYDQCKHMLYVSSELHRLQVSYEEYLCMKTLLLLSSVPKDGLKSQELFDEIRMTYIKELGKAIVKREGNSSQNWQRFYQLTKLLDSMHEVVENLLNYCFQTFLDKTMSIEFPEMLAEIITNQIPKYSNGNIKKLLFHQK
For assay [6] the target is unchanged. The experiment in a line: GR-EFC Redistribution (AID 451; calls by dose curve; also: potency is read from the fitted curve at half-maximal effect). Conditions: CHO-K1 GR-EFC translocation, beta-gal luminescence, 2 h. Put shortly:
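CHO-K1 cells expressing nuclear EA and GR-ED fragments of b-gal; compounds titrated up to 46 uM final, 2 h at 37 C. GR nuclear translocation read as complemented b-gal luminescence after 1 h RT detection.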

The target in assay [7] is Mitogen-activated protein kinase 10 (Mus musculus) (UniProt Q61831). The experiment in a line: JNK3 AlphaScreen Assay (AID 530).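 Also: kinase came from lysate of stimulated human HepG2 cells; signal reports phosphorylation of biotinylated GST-cJun 1-79 at Ser73 with 10 µM ATP; % is scaled to controls: 0 for no effect and ±100 for the full control effect.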 Conditions: JNK3 lysate, c-Jun phosphorylation; series mostly up to 11.4 µM. Put shortly:
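Pre-activated (IL-1β/TNFα) JNK3 in HepG2 lysates phosphorylates biotin-GST-cJun(1-79), 10 uM ATP; anti-phospho-cJun(Ser73) AlphaScreen read at room temperature, pH 7.6 Tris buffer. Compounds pre-incubated 15 min as titrations.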
For orientation: In Alpha technology, singlet oxygen from a donor bead excites a nearby acceptor bead.

Assay [8] has as its target 3',5'-cyclic-AMP phosphodiesterase 4B (Homo sapiens) (UniProt Q07343). The experiment in a line: qHTS Assay for Inhibitors of PDE-IV (AID 607; active = well fitted activation curve with a large enough effect in the main read-out, with a control signal flat, not every such curve was filed as active; also: % of control where 0% means no effect). Conditions: HEK293 ACTOne CNG channel cells, membrane potential fluorescence; series mostly up to 22.9 µM. Put shortly: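 HEK293 ACTOne cells with CNG channel (1000/well), endogenous PDE4; membrane potential dye, compounds up to 22.9 uM final. Fluorescence Ex 535/Em 590; RO 20-1724 (100 uM final) as reference.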
For orientation: qHTS replaces the single test concentration by a dilution series.

Assay [9] concerns the target Cytochrome P450 2C9 (Homo sapiens) (UniProt P11712). The experiment in a line: qHTS Assay for Inhibitors and Substrates of Cytochrome P450 2C9 (AID 883; active = well fitted curve in the direction sought with a large enough effect; an effect the other way counts as inactive or inconclusive; also: potency is read from the fitted curve at half-maximal effect; nearly all actives have a fitted effect of over 60% in size). Conditions: recombinant CYP2C9, luciferin-H luminescence, 60 min; series mostly up to 11.4 µM. Put shortly: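 Signal: luciferase luminescence reporting luciferin produced by CYP2C9. Conditions: 10nM enzyme, Luciferin-H 100uM at KM, 25mM KPO4, 37C, 60 min NADPH-driven reaction. Reference: 57uM sulphaphenazole as 100% inhibition.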

The target in assay [10] is Cytochrome P450 3A4 (Homo sapiens) (UniProt P08684). The experiment in a line: qHTS Assay for Inhibitors and Substrates of Cytochrome P450 3A4 (AID 884; active = well fitted curve in the direction sought with a large enough effect; an effect the other way counts as inactive or inconclusive; also: nearly all actives have a fitted effect of over 50% in size; also: potency is read from the fitted curve at half-maximal effect; as to activity change, negative = inhibition: % is scaled to controls: 0 for no effect and ±100 for the full control effect). The settings on record: recombinant CYP3A4, Luciferin-PPXE luminescence; series mostly up to 57.1 µM. A digest of the protocol: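 20 nM human CYP3A4 with 25 uM Luciferin-PPXE (at KM) in 200 mM KPO4, preincubated 10 min with compound; NADPH regeneration started a 60 min RT reaction. Luciferin detected by luminescence, normalized to 57 uM ketoconazole as full inhibition.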
Cytochrome P450 3A4 (Homo sapiens), sequence (P08684 whole entry, looked up): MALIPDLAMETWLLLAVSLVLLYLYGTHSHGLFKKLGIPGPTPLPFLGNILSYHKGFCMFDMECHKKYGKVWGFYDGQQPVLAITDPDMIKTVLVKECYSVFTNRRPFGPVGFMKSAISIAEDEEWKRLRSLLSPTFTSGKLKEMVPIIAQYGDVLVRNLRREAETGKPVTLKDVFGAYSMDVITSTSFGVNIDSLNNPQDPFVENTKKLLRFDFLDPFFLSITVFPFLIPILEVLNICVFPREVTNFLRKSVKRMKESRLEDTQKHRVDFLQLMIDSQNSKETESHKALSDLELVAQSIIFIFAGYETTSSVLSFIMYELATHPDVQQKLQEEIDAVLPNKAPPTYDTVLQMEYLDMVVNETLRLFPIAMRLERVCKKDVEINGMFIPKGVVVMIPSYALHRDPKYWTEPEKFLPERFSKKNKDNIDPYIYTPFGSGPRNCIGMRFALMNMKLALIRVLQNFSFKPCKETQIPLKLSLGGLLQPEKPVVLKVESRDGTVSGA

Assay [11] shares this target. The experiment in a line: qHTS Assay for Activators of Cytochrome P450 3A4 (AID 885; active = well fitted curve in the direction sought with a large enough effect; an effect the other way counts as inactive or inconclusive; also: nearly all actives have a fitted effect of over 65% in size). The settings on record: recombinant CYP3A4, Luciferin-PPXE luminescence, 60 min; series mostly up to 11.4 µM. A digest of the protocol:
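Human CYP3A4 (20 nM) with Luciferin-PPXE at 25 uM (its KM) in 200 mM KPO4; 10 min compound preincubation, then NADPH regeneration and 60 min reaction at RT. Luciferin read by luminescence; normalized to 57 uM ketoconazole full inhibition.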

Assay [12] concerns the target Cytochrome P450 2D6 (Homo sapiens) (UniProt P10635). Briefly: qHTS Assay for Inhibitors and Substrates of Cytochrome P450 2D6 (AID 891; active = well fitted curve in the direction sought with a large enough effect; an effect the other way counts as inactive or inconclusive; also: nearly all actives have a fitted effect of over 60% in size; also: potency is read from the fitted curve at half-maximal effect). Conditions: recombinant CYP2D6, luciferin-ME EGE luminescence; series mostly up to 11.4 µM. Put shortly: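 Human CYP2D6 (5 nM) with 30 uM Luciferin-ME EGE (at Km) in 100 mM KPO4, compound preincubated 10 min, then NADPH regeneration system for 60 min at room temperature. Luciferin read by luminescence; normalized to 1.43 uM quinidine.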

Assay [13] concerns the target Cytochrome P450 2C19 (Homo sapiens) (UniProt P33261). Briefly: qHTS Assay for Inhibitors and Substrates of Cytochrome P450 2C19 (AID 899; active = well fitted curve in the direction sought with a large enough effect; an effect the other way counts as inactive or inconclusive; also: nearly all actives have a fitted effect of over 60% in size; also: potency is read from the fitted curve at half-maximal effect). Conditions: recombinant CYP2C19, luciferin-H EGE luminescence; series mostly up to 11.4 µM. Put shortly: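 Signal comes from luciferase acting on luciferin released by CYP2C19-mediated hydroxylation of Luciferin-H EGE, 10uM (KM). Assay mix: 5nM enzyme, 50mM KPO4; 60 min at 37C with NADPH regeneration. Data normalized against 57uM ketoconazole.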

The structures appear in SMILES notation. Values without a mark were called inactive. Records with an inconclusive call do not appear. Active and inactive are the calls of the source. Unless noted, calls follow the shape of the dose curve; as a rule, active = well fitted curve in either direction with a large enough effect (not every such curve was filed as active); inconclusive = small, poorly fitted or top-dose-only effect, or another doubt; inactive = flat fitted curve, though single readings scatter.

Lysosomal acid glucosylceramidase (Homo sapiens), sequence (P04062 whole entry, looked up): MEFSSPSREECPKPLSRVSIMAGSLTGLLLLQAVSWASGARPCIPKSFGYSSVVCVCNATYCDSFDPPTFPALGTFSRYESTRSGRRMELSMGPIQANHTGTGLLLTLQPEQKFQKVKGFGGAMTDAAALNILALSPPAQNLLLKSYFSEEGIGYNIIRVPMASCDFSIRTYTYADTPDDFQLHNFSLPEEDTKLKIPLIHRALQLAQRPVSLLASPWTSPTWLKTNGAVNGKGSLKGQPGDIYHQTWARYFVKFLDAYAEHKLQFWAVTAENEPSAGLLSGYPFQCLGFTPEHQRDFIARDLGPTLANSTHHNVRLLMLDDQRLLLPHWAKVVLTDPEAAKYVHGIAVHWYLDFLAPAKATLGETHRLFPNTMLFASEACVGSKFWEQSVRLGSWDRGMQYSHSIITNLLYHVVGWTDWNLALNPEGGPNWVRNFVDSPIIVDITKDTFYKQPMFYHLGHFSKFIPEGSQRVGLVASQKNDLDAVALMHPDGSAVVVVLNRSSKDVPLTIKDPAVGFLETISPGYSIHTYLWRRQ
3',5'-cyclic-AMP phosphodiesterase 4B (Homo sapiens), sequence (Q07343 whole entry, looked up): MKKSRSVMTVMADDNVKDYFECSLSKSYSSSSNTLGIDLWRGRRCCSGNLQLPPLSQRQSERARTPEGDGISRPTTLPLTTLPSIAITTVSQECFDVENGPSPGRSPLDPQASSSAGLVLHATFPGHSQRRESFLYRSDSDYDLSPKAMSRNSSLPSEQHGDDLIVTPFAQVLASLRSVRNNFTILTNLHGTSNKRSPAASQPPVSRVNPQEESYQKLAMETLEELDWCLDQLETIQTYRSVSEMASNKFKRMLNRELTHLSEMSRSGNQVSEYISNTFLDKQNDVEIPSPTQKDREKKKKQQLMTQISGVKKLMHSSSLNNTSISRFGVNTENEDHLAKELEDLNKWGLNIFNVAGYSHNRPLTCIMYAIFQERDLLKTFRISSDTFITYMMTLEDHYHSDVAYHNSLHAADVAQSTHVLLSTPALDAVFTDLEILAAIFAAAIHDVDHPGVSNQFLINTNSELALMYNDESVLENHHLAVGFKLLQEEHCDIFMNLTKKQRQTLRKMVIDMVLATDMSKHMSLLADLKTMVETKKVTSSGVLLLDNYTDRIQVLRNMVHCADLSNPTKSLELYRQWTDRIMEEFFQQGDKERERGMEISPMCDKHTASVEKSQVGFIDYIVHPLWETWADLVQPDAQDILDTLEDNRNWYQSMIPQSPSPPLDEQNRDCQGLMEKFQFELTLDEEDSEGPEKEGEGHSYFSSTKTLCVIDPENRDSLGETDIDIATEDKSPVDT
Cytochrome P450 2C19 (Homo sapiens), sequence (P33261 whole entry, looked up): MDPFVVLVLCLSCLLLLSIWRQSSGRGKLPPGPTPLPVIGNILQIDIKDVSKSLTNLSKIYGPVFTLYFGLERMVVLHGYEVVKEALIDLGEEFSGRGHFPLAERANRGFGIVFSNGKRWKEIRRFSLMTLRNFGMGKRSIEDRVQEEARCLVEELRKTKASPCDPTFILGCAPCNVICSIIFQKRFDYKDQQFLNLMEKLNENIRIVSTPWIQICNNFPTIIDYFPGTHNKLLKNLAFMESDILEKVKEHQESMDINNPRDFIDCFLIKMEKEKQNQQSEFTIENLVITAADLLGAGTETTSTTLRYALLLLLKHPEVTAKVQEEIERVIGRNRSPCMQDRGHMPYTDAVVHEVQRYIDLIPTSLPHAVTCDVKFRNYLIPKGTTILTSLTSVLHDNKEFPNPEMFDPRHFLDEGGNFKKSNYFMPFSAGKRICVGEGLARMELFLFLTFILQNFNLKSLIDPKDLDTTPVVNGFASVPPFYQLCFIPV
Cytochrome P450 2D6 (Homo sapiens), sequence (P10635 whole entry, looked up): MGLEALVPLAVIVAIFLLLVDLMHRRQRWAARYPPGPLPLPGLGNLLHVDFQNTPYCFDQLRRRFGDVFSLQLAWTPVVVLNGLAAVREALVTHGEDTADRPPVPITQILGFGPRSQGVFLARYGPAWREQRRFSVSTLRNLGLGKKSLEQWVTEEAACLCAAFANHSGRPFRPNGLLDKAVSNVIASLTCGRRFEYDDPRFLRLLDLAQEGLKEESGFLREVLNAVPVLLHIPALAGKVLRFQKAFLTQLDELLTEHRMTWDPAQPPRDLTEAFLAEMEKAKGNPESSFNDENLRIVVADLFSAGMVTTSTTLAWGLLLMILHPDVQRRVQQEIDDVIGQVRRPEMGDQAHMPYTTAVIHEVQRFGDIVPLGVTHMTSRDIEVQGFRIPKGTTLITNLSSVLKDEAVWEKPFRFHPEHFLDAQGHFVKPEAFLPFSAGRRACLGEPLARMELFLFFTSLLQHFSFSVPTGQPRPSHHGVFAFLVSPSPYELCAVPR
Cytochrome P450 2C9 (Homo sapiens), sequence (P11712 whole entry, looked up): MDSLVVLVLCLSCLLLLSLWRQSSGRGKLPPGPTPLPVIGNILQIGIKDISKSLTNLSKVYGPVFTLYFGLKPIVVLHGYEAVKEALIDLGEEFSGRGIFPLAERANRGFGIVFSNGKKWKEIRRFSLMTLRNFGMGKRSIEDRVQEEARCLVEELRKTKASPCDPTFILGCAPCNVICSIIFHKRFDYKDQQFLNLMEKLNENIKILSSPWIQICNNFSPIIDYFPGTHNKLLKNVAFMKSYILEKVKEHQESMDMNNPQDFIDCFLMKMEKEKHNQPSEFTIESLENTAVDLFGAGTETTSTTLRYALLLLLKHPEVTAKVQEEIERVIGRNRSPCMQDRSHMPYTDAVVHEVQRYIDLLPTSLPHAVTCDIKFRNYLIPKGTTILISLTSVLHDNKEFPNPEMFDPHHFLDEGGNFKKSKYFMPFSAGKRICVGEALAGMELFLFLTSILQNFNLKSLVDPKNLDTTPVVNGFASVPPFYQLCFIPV

For the compound `O=C(O)/C=C\C(=O)N1Cc2cc3ccccc3nc2C1`, the values for the Potency in [1], in assay [5] and in assay [6] were more than 11.4 µM, more than 46 µM and more than 9.22 µM, respectively. Also, in assay [2], the activity change, negative = inhibition is 6.48%. In addition, the Potency entry in assay [3], in [7] and in [8] was “inactive” each time. Also, the activity, negative = inhibition in [4] is 12.1%.

Consider `O=C(O)/C=C\C(=O)Nc1cccc2c1-c1ccccc1C2=O`, for which the Potency in assay [1] was more than 11.4 µM; in [3] it was 2.51 µM (active); in assay [5], more than 46 µM; in [6], more than 9.22 µM. Further, the activity change, negative = inhibition in assay [2] is -2.3%. For the same compound, the activity, negative = inhibition in [4] was -4.51%. The Potency result in [7] and in [8] was “inactive” each time.

Consider `c1ccc(SC(Sc2ccccc2)c2ccc3c(c2)OCO3)cc1`, for which the Potency in assay [1] is more than 11.4 µM; in assay [3] it was 0.501 µM (active); in assay [5] it was more than 46 µM; in assay [6], more than 9.22 µM; in assay [9], 3.16 µM (active); in assay [10] it was 2.51 µM (active). In addition, the Potency in assay [12] was 3.16 µM (active); in assay [13], 0.0316 µM (active). Moreover, the activity change, negative = inhibition in assay [2] was -9.51%. Besides, the activity, negative = inhibition in [4] is -12%. Besides, the Potency entry in assay [7], in assay [8] and in [11] was “inactive” each time.

As to `Cc1ccc(C2=Nc3ccccc3S[C@@H](c3cccc([N+](=O)[O-])c3)C2)cc1`, the Potency in [1] is more than 11.4 µM; in [3], 2 µM (active); in assay [5], more than 46 µM; in [6] it was more than 9.22 µM; in assay [10], 3.98 µM (active); in assay [13] it was 3.98 µM (active). In assay [2], the activity change, negative = inhibition was -7.9%. The activity, negative = inhibition in assay [4] is -8.15%. Also, the Potency result in assay [7], in assay [8] and in assay [11] was “inactive” in each case.

For the compound `CN1CCN(CC(=O)N2c3ccccc3Sc3cc4ccccc4cc32)CC1`, the results for the Potency in assay [1], in [5] and in [6] were more than 11.4 µM, more than 46 µM and more than 9.22 µM, respectively. The results for the activity change, negative = inhibition in [2] and in [3] were 12.2% and -21.6% [at 2.29 µM], respectively. Also, the activity, negative = inhibition in assay [4] is -5.37%. The Potency entry in assay [7], in assay [8] and in [11] was “inactive” each time.

With `Cc1ccccc1C(=N)c1ccccc1Cc1cccc2ccccc12`, the Potency in assay [1] was more than 11.4 µM; in assay [5] it was more than 46 µM; in assay [6] it was more than 9.22 µM. Also, the activity change, negative = inhibition is 5.2% in assay [2] and -17.7% [at 2.29 µM] in [3]. Further, the activity, negative = inhibition in assay [4] was 9.25%. Besides, the Potency result in assay [7], in assay [8] and in assay [11] was “inactive” in each case.

As to `O=C(O)C(=Cc1ccc(-c2ccccc2)cc1)C(=O)O`, the Potency is more than 11.4 µM in assay [1], 0.794 µM (active) in assay [3], more than 46 µM in assay [5] and more than 9.22 µM in [6]. The activity change, negative = inhibition in assay [2] was -9.3%; in assay [10] it was -41.1% [at 11.4 µM]. For the same compound, the activity, negative = inhibition in [4] is -12.1%. The Potency entry in assay [7], in assay [8], in [12] and in assay [13] was “inactive” in each case.
